Among the data in PubChem BioAssay (NCATS) are Potency values, retold here.

Calls of active or inactive are those of the source. How the calls were made is not given here. Bounds are passed on as bounds.
Potency means the concentration at half of the fitted maximal effect.

In the experiment the test system is HIV-1 nucleocapsid protein NCp7 (binding to TG oligonucleotide). In words: HIV Nucleocapsid (AID 346).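 Further: potency is for inhibitors that block NC binding and lower polarization.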 The conditions noted are these: HIV-1 NC / fluorescein-TGTGTGTG probe, fluorescence polarization. The essentials: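 Fluorescence polarization binding of 100 nM HIV-1 NC to 10 nM fluorescein-labelled TG4xF oligonucleotide. Buffer was Hepes pH 7.5 with 250mM NaCl, 1uM ZnCl2, TCEP and 2-mercaptoethanol. Compounds were incubated 1 hr at room temperature before the read.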
Take `COc1ccc(CNc2ncncc2-c2ccccc2CN(C)C)c(OC)c1`: the Potency was > 20 µM (inactive).
Next, `COc1ccc(CNc2cc(-c3cccc(NS(C)(=O)=O)c3)ncn2)c(OC)c1`: > 20 µM (inactive).
Next, `Cn1c(=O)c(-c2ccc(F)cc2)nc2cnc(Oc3ccccc3)nc21`: > 20 µM (inactive).
Next, `CN1CCN(c2ncc3nc(CCc4ccccc4)c(=O)n(Cc4cccs4)c3n2)CC1`: > 20 µM (inactive); `COCCn1c(=O)c(C)nc2cnc(Nc3ccccc3)nc21`: > 20 µM (inactive).
Turning to `N#Cc1cccc(NC(=O)N2CCC3(CC2)CCN(C(=O)c2cnccn2)CC3)c1`, the Potency is > 20 µM (inactive).
Turning to `COc1ccccc1CN1CCC2(CC1)CCN(C(=O)c1cccc(F)c1)CC2`, the Potency was > 20 µM (inactive).
For `Cc1noc(C)c1C(=O)N1CCC2(CCCN(C(=O)NC(C)C)C2)CC1`, the Potency is > 20 µM (inactive).
Next, `COc1ccc(-c2nc3cnc(Oc4ccccc4)nc3n(CCC#N)c2=O)cc1`: 16.7 µM (inactive).
Take `O=S(=O)(c1ccccc1)N1CCC2(CCN(c3ccncc3)CC2)CC1`: the Potency is > 20 µM (inactive).
`COc1ccc(Oc2ncc3nc(-c4ccc(Cl)cc4)c(=O)n(C[C@H]4CCCO4)c3n2)cc1`: the Potency was > 20 µM (inactive).
The same measure for `COc1ccc(-n2c(=O)c(-c3cc(F)cc(F)c3)nc3cnc(N(C)C)nc32)cc1`: > 20 µM (inactive); for `c1cncc(CNc2ncncc2-c2ccc3c(c2)OCO3)c1`: > 20 µM (inactive).
`c1ccc(CNc2ncncc2-c2cccnc2)cc1`: the Potency was > 20 µM (inactive).
As to `O=c1c(-c2cc(F)cc(F)c2)nc2cnc(N3CCOCC3)nc2n1Cc1cccs1`, the Potency was > 20 µM (inactive).
The same measure for `N#Cc1cccc(-c2cncnc2NCc2cccs2)c1`: > 20 µM (inactive).
For `Cn1c(=O)c(-c2cc(F)cc(F)c2)nc2cnc(N3CCNCC3)nc21`, the Potency is > 20 µM (inactive).
Next, `O=C(Oc1ccccc1)N1CCC2(CCCN(c3ccc(-c4ccccc4)cc3)C2)CC1`: > 20 µM (inactive); `COc1ccc(Oc2ncc3nc(-c4ccc(F)cc4)c(=O)n(C4CC4)c3n2)cc1`: > 20 µM (inactive).
The same measure for `CS(=O)(=O)N1CCC2(CC1)CN(c1cccc(-c3ccccc3)c1)C2`: > 20 µM (inactive); for `N#Cc1cccc(-c2ccc3ncnc(NCc4cccs4)c3c2)c1`: > 20 µM (inactive); for `COc1ccc(Oc2ncc3nc(C)c(=O)n(-c4ccccc4)c3n2)cc1`: > 20 µM (inactive).
Next, `COC(=O)N1CCC2(CC1)CN(c1ccc(-c3ccccc3)cc1)C2`: > 20 µM (inactive).
For the molecule `O=C(c1cnccn1)N1CCC2(CCN(Cc3ccncc3)CC2)CC1`, the Potency was > 20 µM (inactive).
The same measure for `CC(=O)NCCNc1ncnc2ccc(-c3ccc4c(c3)OCO4)cc12`: > 20 µM (inactive); for `CN(C)C(=O)c1ccc(-c2cncnc2NC2CCNCC2)cc1`: > 20 µM (inactive).
For the molecule `COCCNc1nc(-c2ccccc2OC)nc2ccccc12`, the Potency is > 20 µM (inactive).
The same measure for `COc1ccc(C(=O)N2CCC[C@@]3(CCN(c4ccccn4)C3)C2)cc1`: > 20 µM (inactive).
With `NC(=O)c1ccccc1-c1nc(-n2ccnc2)c2ccccc2n1`, the Potency was > 20 µM (inactive).
The same measure for `CN(C)Cc1ccccc1-c1ccc2ncnc(NC3CCNCC3)c2c1`: > 20 µM (inactive).
The same measure for `Cc1cnc(CNc2cc(-c3ccc(N(C)C)cc3)ncn2)cn1`: > 20 µM (inactive); for `FC(F)(F)c1ccccc1-c1nc(NC2CC2)c2ccccc2n1`: > 20 µM (inactive); for `c1cncc(-c2nc(NCCN3CCOCC3)c3ccccc3n2)c1`: > 20 µM (inactive).
The same measure for `O=S(=O)(c1ccccc1)N1CCC2(CCN(C(c3ccccc3)c3ccccc3)CC2)CC1`: > 20 µM (inactive); for `COc1ccccc1CNc1nc(-c2ccoc2)nc2ccccc12`: > 20 µM (inactive); for `O=S(=O)(c1ccccc1)N1CCC[C@@]2(CCN(Cc3cc(C(F)(F)F)cc(C(F)(F)F)c3)C2)C1`: > 20 µM (inactive).
Take `COc1ccc(CNc2ccnc(-c3ccc(C(=O)N(C)C)cc3)n2)c(OC)c1`: the Potency is > 20 µM (inactive).
The same measure for `COc1cccc(-c2nc(N(C)Cc3ccco3)c3ccccc3n2)c1`: > 20 µM (inactive).
Next, `Cn1cccc1C(=O)N1CCC2(CC1)CN(Cc1ccc(C#N)cc1)C2`: > 20 µM (inactive); `CN1CCN(c2ncc3nc(-c4ccccc4)c(=O)n(CCc4ccccc4)c3n2)CC1`: > 20 µM (inactive).
